# Screens as filed in PubChem BioAssay.
# Most compounds without a hit are left out; they make up all but 5.5% or so of the library.
# RORg inh: blocks mouse ROR gamma transcriptional activity | P51450 | Drosophila S2 Gal4-RORgamma UAS-luciferase reporter, 20 h | Potency, µM (series often up to 53.6 µM), inactives show at the top dose activity change, negative = inhibition, hits mostly inhibitors | 310,000 compounds, 5.4% hits | AID 2551; also: potency is read from the fitted curve at half-maximal effect; % is scaled to controls: 0 for no effect and ±100 for the full control effect; nearly all actives have a fitted effect of over 60% in size
#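 Schneider cells (Drosophila), stable Gal4 DBD–ROR gamma + UAS-luc; 1 hr cmpd preincubation; Cu2+ induction 700 uM final; 20 hr ambient; luminescence.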
# VP16 counter: Gal4-VP16 reporter inhibition counter-screen | 310,000 compounds, 3.5% hits | Potency, µM (top dose mostly 53.6 µM), for inactives: top-dose activity, negative = inhibition, most hits filed as inhibitors | Drosophila S2 Gal4-VP16 UAS-luciferase, luminescence, 20 h;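 also: Gal4-VP16 expression switched on by copper sulfate through the metallothionein promoter; potency is read from the fitted curve at half-maximal effect; % is scaled to controls: 0 for no effect and ±100 for the full control effect; nearly all actives have a fitted effect of over 50% in size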
# CtBP-E1A inh: blocks the CtBP interaction with E1A | AlphaScreen GST-E1A/His-CtBP binding, 1536-well; stronger effect = lower value | activity change, % (concentration not given with the values) | 340,000 compounds, 0.49% hits | AID 651724; in the data active = activity change below about -65%; inconclusive = mostly about -30% to -63%; also: % is scaled to controls: 0 for no effect and ±100 for the full control effect
#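 Protein mix (5X: 125 nM each GST-E1A, His-CtBP) was incubated with pinned compound 2 h at 37 deg C in dark, in 50 mM Tris pH 8.0 buffer with 300 mM NaCl. Glutathione donor and nickel acceptor beads followed; AlphaScreen signal read after 1 h.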
# Six1-Eya2 inh: blocks human Six1 binding to Eya2; AID 651725; Q15475+O00167; AlphaScreen GST-Six1/His-Eya2 binding, biochemical; stronger effect = lower value; activity change, % (no concentration beside the values); 360,000 compounds, 0.56% hits; in the data active = activity change below about -65%; inconclusive = mostly about -30% to -63%; also: % is scaled to controls: 0 for no effect and ±100 for the full control effect
#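 AlphaScreen with GST-Six1 and His-Eya2 (5X mix: 250 nM and 500 nM), glutathione donor and nickel acceptor beads; buffer 50 mM Tris pH 8.0, 300 mM NaCl, 1 mM TCEP; 1 h at 37 C in the dark.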
# CBFb-RUNX1 inh: inhibitors of human CBF-beta and RUNX1 interaction; Q01196+Q13951; AlphaScreen CBFb-His/RUNX1-biotin binding, biochemical; Potency, µM (top dose mostly 59.8 µM), for the others: top-dose activity, negative = inhibition, actives largely listed as inhibitors; 230,000 tested, under 10 active; AID 1477; also: % of control where 0% means no effect
#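 His-tagged CBF-beta and biotinylated RUNX1 (30 nM each) were premixed 20 min at room temperature, exposed to compound for 15 min, then given nickel-chelate and streptavidin AlphaScreen beads (50 ng each). After 90 min, AlphaScreen signal was read.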
# MBNL1 CUG block: inhibitors of human MBNL1 binding to CUG repeat RNA | Q9NR56 | TR-FRET MBNL1-His/biotin-(CUG)12 binding, 665/545 ratio | Potency, µM (doses to about 57.5 µM), without a hit: at the highest dose activity change, negative = inhibition, most hits filed as inhibitors | 280,000 compounds, 0.036% hits | AID 2675; active = well fitted inhibition curve with a large enough effect in the signal ratio, with a control signal flat, not every such curve was filed as active; inconclusive = small, poorly fitted or top-dose-only effect, or effect the other way, or a change in a side signal; inactive = no such curve, though single readings can be large or run the other way; the % refers to the signal ratio; also: potency is read from the fitted curve at half-maximal effect; % is scaled to controls: 0 for no effect and ±100 for the full control effect
# Target sequence (Q9NR56 whole entry, looked up): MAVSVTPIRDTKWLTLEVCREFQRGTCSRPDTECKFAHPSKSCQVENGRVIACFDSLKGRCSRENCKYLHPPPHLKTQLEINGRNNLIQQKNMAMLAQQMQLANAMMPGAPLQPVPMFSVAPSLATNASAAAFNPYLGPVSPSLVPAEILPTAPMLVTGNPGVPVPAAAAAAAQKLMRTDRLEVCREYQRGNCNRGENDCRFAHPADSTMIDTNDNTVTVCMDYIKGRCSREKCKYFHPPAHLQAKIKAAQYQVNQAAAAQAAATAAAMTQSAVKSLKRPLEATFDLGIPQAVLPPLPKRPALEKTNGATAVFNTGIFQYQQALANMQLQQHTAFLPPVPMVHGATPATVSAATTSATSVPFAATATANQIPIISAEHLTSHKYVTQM
#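 MBNL1-His + Biotin-(CUG)12, cpd titration 92 nM–58 uM; Tb anti-His Ab 0.055 ng/ul, SA-XL665 5 nM (final); 60 min RT; ratiometric 665/545 nm, Ex 340 nm; normalized to buffer and full-complex controls.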
# An asterisk follows results filed as active; ? = inconclusive; / = no result shown; [ ] = remark or other dose. Unless noted, calls follow the shape of the dose curve; as a rule, active = well fitted curve in the direction sought with a large enough effect; inconclusive = small, poorly fitted or top-dose-only effect, or another doubt; inactive = no such curve, though single readings can be large; an effect the other way counts as inactive or inconclusive.
SMILES,RORg inh,VP16 counter,CtBP-E1A inh,Six1-Eya2 inh,CBFb-RUNX1 inh,MBNL1 CUG block
O=C(COc1ccccc1Br)Nc1ccc2c(c1)OCCCO2,17.8µM*,-11.1%,4.2,9.4,/,4.8%
O=[N+]([O-])c1cccc(-c2ccc(C(=S)N3CCN(c4ccc(F)cc4)CC3)o2)c1,6.5%,-13.7%,-25.3,-26.9,14.8%,?
Cc1cc(C)c2c(=O)c(C#N)coc2c1,-1.9%,-8.9%,/,9.1,6.9%,-15.4%
O=C(Nc1ccc(S(=O)(=O)Nc2ccccc2)cc1)c1ccc(CN2CCOCC2)cc1,?,-27.3%,2.7,-8.8,-1.6%,-8.9%
C/C(=N/Oc1nc(C)cc(C)n1)c1ccc(Br)cc1,?,?,-2.0,-9.3,2.4%,12.3%
CCN(CC)C(=O)C1=C(C)N(CCC2=CCCCC2)C(=O)C(CC(=O)NCCN2CCOCC2)C1 (configuration not stated),/,/,5.8,7.3,/,/
Cc1cc(N2CCOCC2)nc2ccc(NC(=S)NCc3ccc4c(c3)OCO4)cc12,22.4µM*,?,-10.3,-8.5,-4.9%,-3.5%
COc1ccc(NC(=S)NCCc2ccccc2)c(C)c1,6.31µM*,3.98µM*,-3.3,-7.2,/,10.7%
OCCN(Cc1ccccn1)Cc1ccccn1,/,/,-89.3*,-89.6*,/,/
Cc1cc(OCCCn2ccnc2)cc(C(C)C)c1,31.6µM*,-0.8%,0.0,10.4,-0.1%,0.3%
COc1ccccc1NC(=O)Nc1ccc2c(c1)nc(C)n2C,10µM*,?,5.4,3.9,-0.4%,-14.2%
COc1ccccc1N1CCN(C(c2ccc(Cl)cc2)c2nnnn2C(C)(C)C)CC1 (configuration not stated),-123.1%,22.4µM*,-23.0,-22.2,4.0%,-1.3%
Cc1c(/C=N/NC(=O)c2ccccc2O)c2ccccn2c1C(=O)c1ccc(F)cc1,-1.3%,-27.8%,2.2,?,-6.3%,-7.7%
CNC(=O)CC1C(=O)N(Cc2ccccc2)C(=S)N1NC(=O)c1cccc(F)c1 (configuration not stated),?,-7.5%,-3.7,2.7,-0.5%,-10.6%
CC(=O)Nc1ccc(C2=NNC(=Nc3cccc(S(=O)(=O)N(C)C)c3)SC2)cc1,-16.4%,?,/,?,?,0.1%
Cc1cc(C)c(OCC(=O)OCC(=O)N2c3ccccc3CC2C)c(C)c1 (configuration not stated),/,/,14.0,-0.1,/,/
COc1cc2c(cc1OC)CN(C(=S)Nc1ccccc1)CC2,11.2µM*,-9.5%,2.6,-4.4,-4.7%,-17.7%
Cc1ccc(S(=O)(=O)N2C[C@H]3C(=O)C[C@@H](c4cccc(C)c4)N(S(=O)(=O)c4ccc(C)cc4)[C@H]3C[C@H]2c2ccccc2)cc1,/,/,0.0,-1.5,/,/
COc1ccnc2c1c(=O)n(Cc1ccc(F)cc1)c(=O)n2C,5.8%,-12.3%,-4.7,-4.3,/,1.7%
CCc1ccccc1NC(=S)NC1CC2CCC(C1)N2Cc1ccco1 (configuration not stated),?,-6.1%,7.1,-2.8,3.7%,-5.7%
O=[N+]([O-])c1cccc(-c2ccc(/C=N/n3c(-c4ccccc4)n[nH]c3=S)o2)c1,-26.8%,10µM*,-2.3,-2.7,-1.4%,0.7%
COc1ccc(Br)c(C(=O)Nc2nc3ccccc3[nH]2)c1,-44.1%,4.8%,2.9,2.4,/,-6.5%
CCSc1nnc(NC(=O)CCC2CCCCC2)s1,/,/,/,4.8,/,/
Nc1c(C(=O)N2CCOCC2)sc2nc3c(cc12)CCC3,?,?,5.5,2.4,3.6%,?
Cc1noc(NS(=O)(=O)c2ccc(NC(=O)CSc3nc4ccccc4[nH]3)cc2)c1C,15.0%,1.4%,-0.9,-6.0,-2.3%,-11.9%
SMILES,RORg inh,VP16 counter,CtBP-E1A inh,Six1-Eya2 inh,CBFb-RUNX1 inh,MBNL1 CUG block
CCCCOc1cccc(-c2cc(C(=O)NNC(=S)NCC)c3ccccc3n2)c1,-40.3%,?,-9.5,-7.0,-10.3%,5.4%
Nc1ccc2nc(-c3ccccc3)sc2c1,8.91µM*,?,19.9,13.9,10.9%,21.6%
CC(=O)N/N=C/c1cc(C(C)(C)C)cc(/C=N/NC(C)=O)c1O,2.82µM*,14.1µM*,-87.8*,-76.1*,-29.8%,26.8%
O=C(O)c1cc(O)c2c(c1)[C@H]([C@H]1c3cc(C(=O)O)cc(O)c3C(=O)c3c(O[C@@H]4O[C@H](CO)[C@@H](O)[C@H](O)[C@H]4O)cccc31)c1cccc(OC3O[C@H](CO)[C@@H](O)[C@H](O)[C@H]3O)c1C2=O (some centres not stated),/,/,?,-73.6*,/,/
CCOC(=O)c1c(-c2ccc(C)o2)csc1NC(=O)CN1CCOCC1,12.9%,-1.4%,-6.3,-17.9,0.9%,7.1%
COc1ccc(/C=N/NC(=O)c2ccc(CSc3nc(C)cc(C)n3)cc2)cc1O,23.2%,-2.2%,-15.1,-17.3,7.5%,28.7%
CCS(=O)(=O)c1ncc(Cl)c(C(=O)Nc2ccc(S(=O)(=O)N3CCCC(C)C3)cc2)n1 (configuration not stated),?,3.55µM*,-4.2,19.5,/,72.6%
O=C(Nc1cc(Oc2ccc(Cl)cc2)cc([N+](=O)[O-])c1)c1ccco1,?,7.94µM*,-8.1,-11.3,-0.8%,/
O=C(c1nc2ccc(Cl)cn2c1CNCCc1cnccn1)N1CCCCCCC1,1.7%,4.0%,10.5,4.2,/,-3.1%
COc1ccccc1NS(=O)(=O)c1cc(NC(=O)c2cnccn2)ccc1N1CCOCC1,3.3%,-14.2%,-73.1*,?,-8.7%,/
CN1CCc2c(sc3c2C(=O)NC(c2ccccn2)N3)C1 (configuration not stated),-13.7%,0.3%,?,-66.8*,13.4%,?
Cc1nc2ccccc2cc1C(=O)N/N=C/c1cccs1,10µM*,?,-4.8,2.2,7.0%,?
CCc1noc(C)c1C(=O)N1CCN(c2cccc(Cl)c2)CC1,/,/,4.4,4.0,/,/
COc1ccccc1NC(=S)N(Cc1ccccc1)Cc1cccnc1,-20.6%,21.7%,4.0,2.9,-1.8%,-8.2%
C[C@H](NC(=O)c1nc[nH]c1C(=O)N[C@@H](Cc1ccccc1)C(=O)OC(C)(C)C)c1ccccc1,7.08µM*,11.2µM*,-1.9,-8.1,-1.3%,-3.1%
COc1ccc(OC)c(/C=N/NC(=O)c2csc3ccccc23)c1,12.6µM*,-0.1%,-1.9,0.0,1.7%,12.0%
Cc1nnn(-c2nonc2N)c1C(=O)N/N=C/c1cccc2ccccc12,-115.9%,12.6µM*,1.7,7.1,7.8%,1.9%
Cc1ccc2c(c1)-c1[nH]c(=S)ncc1CS2,2.24µM*,-13.4%,/,-4.7,-21.1%,/
CCS/C(N)=N/N=C/c1cc(C)ccc1O,0.708µM*,2µM*,12.6,5.9,-2.2%,12.2%
O=c1c2ccc(Cl)cc2[nH]c(=S)n1CCC1=CCCCC1,1.26µM*,2.51µM*,0.0,13.9,-3.3%,-2.7%
COc1ccc(-c2n[nH]c(=S)n2Cc2ccccc2)cc1,7.94µM*,7.08µM*,-1.3,-5.5,/,-8.2%
CC(=O)N(C(C)=O)c1ccc(Oc2ccc(Oc3ccc(N(C(C)=O)C(C)=O)cc3)cc2)cc1,/,/,13.8,-2.6,/,/
O=C(NC(=S)Nc1ccc(N2CCCC2)cc1)c1ccc(F)cc1,2.51µM*,5.62µM*,-0.5,-7.9,/,-2.1%
COc1ccc(C(=O)Nc2ccc3c(c2)Cc2ccccc2-3)cc1,-23.6%,1.8%,-2.6,3.8,1.1%,8.5%
COC(Cc1n[nH]c(=S)n1-c1ccc(Cl)cc1)OC,?,-5.5%,1.9,3.6,-9.0%,-1.6%
